# CYP2C19 activ = cytochrome P450 2C19 (human) activation. recombinant CYP2C19, luciferin-H EGE luminescence; active compounds read high; 0 = fully inhibited enzyme, 1 = untreated enzyme. activation factor at 5 µM. 96,000 tested, under 10 active;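 active = activation factor of at least 2 at 5 µM in the primary screen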
# Target sequence (P33261 whole entry, looked up): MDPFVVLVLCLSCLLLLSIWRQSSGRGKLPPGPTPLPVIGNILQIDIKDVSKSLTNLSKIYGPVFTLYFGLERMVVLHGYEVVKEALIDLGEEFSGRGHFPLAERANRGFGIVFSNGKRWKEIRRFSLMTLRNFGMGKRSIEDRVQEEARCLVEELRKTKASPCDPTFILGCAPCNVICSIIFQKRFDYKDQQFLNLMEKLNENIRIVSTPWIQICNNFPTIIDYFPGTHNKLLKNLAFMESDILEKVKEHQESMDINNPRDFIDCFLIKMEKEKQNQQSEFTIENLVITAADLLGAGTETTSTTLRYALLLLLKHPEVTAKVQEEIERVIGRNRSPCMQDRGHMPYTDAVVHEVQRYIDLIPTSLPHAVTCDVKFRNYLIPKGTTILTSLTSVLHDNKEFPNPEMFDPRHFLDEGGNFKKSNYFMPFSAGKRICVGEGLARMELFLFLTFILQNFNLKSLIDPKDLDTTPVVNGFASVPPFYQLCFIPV
# D1 mod = allosterically modulates the human D1 dopamine receptor | P21728 | HEK293 D1, CRE-luciferase, dopamine EC30 potentiation; actives deviate in either direction | B-score at 10 µM | 58,000 compounds, 5.9% hits | AID 641;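 active = luminescence count or its row- and column-corrected plate score outside the 99.7% band of the plate's sample wells, on either side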
# CYP2C19 inh = human CYP2C19 inhibition. inhibition, % at 5 µM. 96,000 compounds, 21% hits. CYP2C19 Supersomes, luciferin-H EGE luminescence, 30 min;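 active = CYP2C19 inhibition above a set limit at 5 µM in the primary screen, cut at about 50% in these data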
# CYP2C9 inhib = inhibitors of human CYP2C9 | CYP2C9 Supersomes, luciferin-H conversion, luminescence | inhibition, % at 5 µM | P11712 | 96,000 compounds, 20% hits | AID 777;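 active = blocking of liver enzyme CYP2C9 beyond about 50% at 5 µM, limit read from the data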
# CYP2C9 act = CYP2C9 (human) activation | P11712 | recombinant CYP2C9, luciferin-H conversion, luminescence; active compounds read high; factor 1 = untreated enzyme, 0 = blocked | activation factor at 5 µM | 96,000 compounds, 1.4% hits | AID 1024;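 active = activation factor of 2 or more for CYP2C9 at a 5 µM dose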
# hDAT+cocaine = modulates human dopamine transporter uptake under cocaine; B-score at 10 µM; 110,000 compounds, 1.3% hits; LLC-PK1 hDAT cells, [14C]-dopamine uptake with cocaine IC80; actives deviate in either direction; Q01959;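 active = Z score or B-score, a plate-position-corrected score, falls beyond the plate's 99.7% confidence bounds, in either direction; inactive = both scores lie inside the 99.7% bounds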
# A number is an active result; – = inactive; · = not tested or not shown. Only some compounds are listed: those with a hit (about 28% of all), similar ones and a draw of the others.
SMILES,CYP2C19 activ,D1 mod,CYP2C19 inh,CYP2C9 inhib,CYP2C9 act,hDAT+cocaine
O=C1C(NS(=O)(=O)c2cccs2)=C(N2CCN(c3cccc(Cl)c3)CC2)C(=O)c2ccccc21,–,·,51,78,–,–
CC(=O)Nc1ccc(-c2nnc(SCC(=O)c3ccc4c(c3)Cc3ccccc3-4)n2C)cc1,–,·,–,–,–,–
Cn1c(Cl)c(C(=O)Nc2ccccc2)c2ccccc21,–,·,–,–,–,–
c1ccc(Cc2nn3c(-c4ccncc4)nnc3s2)cc1,–,–,99,84,–,–
O=C1CCC(C(=O)NC2(C(=O)NC3CCCCC3)CCCCC2)N1 (stereo not given),–,–,–,–,–,–
O=C(NC1CCCCC1)NC1(C(=O)N2CCN3CCCC3C2)CCCCC1 (stereo not given),·,-3,·,·,·,–
Cc1ccc(C(O)c2nc3ccccc3n2C(C)C)cc1 (stereo not given),–,·,92.2,–,–,·
COc1cc(-c2c(C#N)c(N)nc3c2CCCC3)cc(OC)c1OC,·,–,·,·,·,–
CCOC(=O)C1CCN(S(=O)(=O)Cc2ccc(Cl)cc2)CC1,–,–,87,93,–,–
CCOC(=O)c1cnn(-c2cc(Oc3cccc(C)c3)ncn2)c1N,–,·,–,–,–,–
O=C(O)CSc1nnc(-c2cc3ccccc3o2)n1-c1ccccc1,–,–,–,–,–,–
COc1ccc(N/C(=C(/C(Cl)=C(Cl)Cl)[N+](=O)[O-])n2nnc3ccccc32)cc1,–,·,–,55.4,–,–
O=C(NCC1CCCO1)c1onc(CSc2ccccc2)c1C(=O)O (stereo not given),–,·,–,–,–,–
CCOc1cc(Br)c(C(=O)O)cc1OC,–,·,–,–,–,–
CN(Cc1ccccc1)c1nc2c(c(=O)[nH]c(=O)n2C)n1CCCSc1ncccn1,–,·,–,–,–,–
COc1ccc(N2CCN(CCCNS(=O)(=O)c3c(C)noc3/C=C/N(C)C)CC2)cc1,–,–,–,61.9,–,–
Cc1cc(C(=O)OCCN2C(=O)c3ccccc3C2=O)c2ccccc2n1,–,·,68,75,–,–
O=C(CCCc1cccs1)Nc1nc2c(s1)CCCC2,–,–,–,–,–,–
Cc1ccnc(NC(=O)CCc2c(C)nc3ncnn3c2C)c1,–,–,–,–,–,–
O=C(CN(C(=O)Cn1nnc(-c2ccccc2F)n1)c1cccc2c1CCCC2)NCc1ccccc1,–,·,–,96,–,–
CN1CCN(CCC(=O)Nc2ccccc2Cl)CC1,·,·,·,·,·,–
CC(C)Cn1c(CN2CCCCC2C)nc2c1c(=O)n(C)c(=O)n2C (stereo not given),–,–,–,–,–,–
O=C(Nc1ccc2nc(-c3ccc4nc[nH]c4c3)[nH]c2c1)c1cccs1,–,·,–,61,–,–
Cc1cc(S(=O)(=O)NC2CCCCC2)ccc1OCC(=O)NCc1ccccn1,–,–,–,54,–,–
O=[N+]([O-])c1cc(S(=O)(=O)C(F)(F)F)ccc1Sc1nc2ccccc2[nH]1,–,·,89.7,76.3,–,–
SMILES,CYP2C19 activ,D1 mod,CYP2C19 inh,CYP2C9 inhib,CYP2C9 act,hDAT+cocaine
CCOC(=O)CSC1=Nc2ccccc2C2=NC(CC(=O)NCc3ccc4c(c3)OCO4)C(=O)N12 (stereo not given),–,–,–,–,–,–
CCS(=O)(=O)NCCCCc1ccccc1,–,–,60,–,–,–
CCOC(=O)c1c(C)cccc1OCC(N)=O,·,·,·,·,·,–
NC(=O)Nc1ccc(F)cc1,–,·,–,–,–,–
COc1ccccc1N1CCN(Cc2ccco2)CC1,–,–,–,–,–,–
CCCOc1ccc(C(C)(O)CN2CCOCC2)cc1 (stereo not given),–,–,53.6,–,–,–
COc1ccc(CNc2ccc3c(c2)nc(C)n3C)cc1,–,–,58,–,–,–
CC1=C(C(=O)OCc2ccccc2)C(c2ccc(-c3ccccc3)cc2)NC(=O)N1CCCC(=O)O (stereo not given),·,·,·,·,·,–
O=C(Nc1nccs1)c1ccc(S(=O)(=O)NCc2cccs2)cc1,–,–,–,70,–,–
CCOc1ccccc1N(C(=O)CNC(=O)c1ccco1)C(C(=O)NC(C)(C)C)c1ccncc1 (stereo not given),–,–,–,–,–,–
Cc1ccccc1C(=O)NC1CCN(Cc2nnnn2C2CCCC2)CC1,·,·,·,·,·,–
CC1CC(C)CN(S(=O)(=O)c2ccc(C(=O)NCCCn3ccnc3)cc2)C1 (stereo not given),–,–,–,90,–,–
COc1ccc(NC(=O)NCc2ccncc2)cc1,–,·,–,60.2,–,–
CCn1c(O)c(/C=N/n2cnnc2)sc1=S,–,–,62,54,–,–
CCN(CCNC(=O)Cn1c(=O)sc2ccccc21)c1ccccc1,–,–,68.1,–,–,–
Cc1ccc(S(=O)(=O)C2(C(=O)O)CCCC2)cc1C,–,–,–,–,–,–
CC1(C)c2[nH]c3ccccc3c2C[C@@H]2C(=O)N(Cc3ccccc3F)C(=O)N21,·,·,·,·,·,–
Cc1cccc(OCCCn2ccnc2)c1,–,–,100,68,–,–
OCCN(Cc1ccccc1)CC1CC2C=CC1C2 (stereo not given),–,–,–,–,–,–
Cc1ccc(NC(=S)N/N=C/c2ccc(OCCC(C)C)cc2)c(C)c1,–,·,–,65,–,·
CC(C)OC(=O)CSc1nc2cccnc2n1-c1ccc(F)cc1,–,·,–,–,–,–
CC(=O)N1c2ccccc2C(C)(c2ccccc2)CC1(C)C (stereo not given),–,·,63.9,54.4,–,–
COc1ccccc1OCCn1cc(C(=O)c2ccco2)c2ccccc21,–,–,–,84.4,–,–
Cc1cc(C)n2cc(CSCc3ccco3)nc2n1,–,–,–,69.8,–,–
COc1cccc(N(C(=O)CNC(=O)c2ccco2)C(C(=O)NC2CCCC2)c2ccncc2)c1 (stereo not given),–,·,57,–,–,–
SMILES,CYP2C19 activ,D1 mod,CYP2C19 inh,CYP2C9 inhib,CYP2C9 act,hDAT+cocaine
CCNC(=O)CN(CCc1ccccc1)S(C)(=O)=O,–,–,72,–,–,–
Cc1cccc(N(CC(N)=O)C2SC(=O)N(c3ccccc3)C2=O)c1 (stereo not given),–,·,–,–,–,–
Cc1occc1C(=O)Nc1ccc2c(c1)OCCO2,–,–,81,–,–,–
CCCCN(Cc1ccco1)C(=O)Cn1ncc2c(=O)oc3ccc(C)cc3c21,–,·,–,–,–,–
CCN(CC)S(=O)(=O)c1ccc2c(c1)c(=O)c(C(=O)NCCOC)cn2C,–,–,–,–,–,–
O=C(Nc1ccc(F)cc1F)c1ccco1,–,–,–,–,–,–
COc1ccccc1CO/N=C/NC(=O)c1c(OC)ccnc1Oc1ccc(F)cc1,–,·,97,77,–,–
COCCN(CCOC)Cc1c(C)[nH]c2ccccc2c1=O,–,–,65,–,–,–

# Assay outcomes from PubChem.
